Measured values from PubChem BioAssay AID485275 (NMMLSC, 2010).
In all, about 330,000 compounds went through this assay and about 1,400 (0.42%) were called active. This is one part of a sample in which actives are shown more often than they occur. Unmarked numbers belong to inactive results.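 The calls were made as follows: active = plate passing quality check with inhibition over a set limit, or well fluorescence over plate mean plus 4 SD; inactive = the rest.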

Assay: antifungal drug efflux pump blockers, triplex strains – S. cerevisiae, Nile Red, multiplex, primary screen (AID 485275);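 also: Nile Red retained in pooled yeast measured as flow cytometry median fluorescence; 0% = buffer negative control and 100% = Enniatin B positive control; higher means more Nile Red kept so more efflux inhibition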
Settings: S. cerevisiae Candida pump triplex, at 10 µM, hits give high values

SMILES | inhibition
CC(C)c1ccc(NC(=O)Cn2ncc3ccccc32)cc1 | 0.04%
CCNc1c(NS(=O)(=O)c2ccc(C3CCCCC3)cc2)c(=O)oc2ccccc12 | 1.37% (active)
C=CCNC(=O)c1sc(SC)cc1-c1ccc(Cl)cc1 | -0.08%
C/C(N)=C(/C#N)C(=O)COC(=O)c1cc(-c2ccc(C)cc2)nc2ccccc12 | -0.3%
CSCCC(NS(=O)(=O)c1ccc(C)cc1)C(=O)N1CCCC1 (configuration not stated) | 1.45% (active)
CC(C)Cn1c(N)c(C(=O)COC(=O)C2CCCN2C(=O)c2cccs2)c(=O)n(C)c1=O (configuration not stated) | 0.07%
COc1ccccc1NC(=O)[C@H](COCc1ccccc1)NC(=O)OC(C)(C)C | -0.12%
CCOc1ccccc1C1CC(c2cccc(NS(C)(=O)=O)c2)=NN1C(=O)c1ccccc1 (configuration not stated) | -0.18%
N#C/C(=C/c1ccc(N2CCCCC2)o1)C(=O)NCCc1c[nH]c2ccccc12 | -0.28%
COc1ccc(S(=O)(=O)N2CCCCCC2)cc1C(=O)N(C)Cc1cccc(OC)c1OC | 0.1%
CC1(C)Cc2c(cnn2-c2cccc(F)c2)C(NC(=O)c2cc[n+]([O-])cc2)C1 (configuration not stated) | 0.12%
O=C(CSC1CC(=O)N(CCc2ccccc2)C1=O)Nc1ccc(Cl)cc1 (configuration not stated) | 0.17%
COc1cc(OC)cc(-c2sc3ccc(OC)cc3c2-c2ccc3cc[nH]c3c2)c1 | -0.09%
Cc1cc(C)c2[nH]c(=O)c(C(c3nnnn3Cc3ccc4c(c3)OCO4)N3CCCC3)cc2c1 (configuration not stated) | 1.06% (active)
Cc1cccc(CCNC(=O)Cn2ncc3c([nH]c4ccc(C)cc43)c2=O)c1 | 0.33%
Cc1ccc(NC(=O)CSc2nnc(COc3ccccc3C)o2)cc1 | -0.17%
COCCNC(=O)c1ccc2c(c1)ncn2-c1ccc(C)c(Cl)c1 | 0.09%
O=C(CNC(=O)c1ccccc1)NCC(=O)OCc1ccc(Cl)cc1 | 0.03%
Cc1cc(C(=O)Nc2ccc(C)c(S(=O)(=O)N3CCOCC3)c2)c2ccccc2n1 | 1.11% (active)
Cc1ccc(N2CCN(c3ccc(C)cc3)C2c2ccccn2)cc1 | 0.22%
Cc1c(CCOC(=O)c2cc([N+](=O)[O-])ccc2Cl)sc[n+]1CCCCS(=O)(=O)[O-] | 0.04%
COC(=O)c1ccc2c(c1)S(=O)(=O)NC(=NCCCN1CCOCC1)S2 | 0%

SMILES | inhibition
Cc1ccc(C)c(NC(=O)C(OC(=O)c2ccc(C)s2)c2ccccc2)c1 (configuration not stated) | -0.08%
CSCCC(NC(=O)c1ccccc1)C(=O)N1CCCCCCC1 (configuration not stated) | 0.05%
O=C(Cn1c(-c2cscn2)nc2ccccc21)Nc1ccc(Cl)cc1 | -0.15%
COc1cccc(CNC(=O)C(=O)NCCC2CCCCN2S(=O)(=O)c2ccc(C)cc2)c1 (configuration not stated) | 0.03%
CCCN(CC(=O)Nc1ccccc1C)C(=O)c1ccc2[nH]c3c(c2c1)CC(C)CC3 (configuration not stated) | 0.26%
CCOC(=O)N1CCN(S(=O)(=O)c2ccc(C(=O)Nc3ccc(F)cc3F)cc2)CC1 | -0.12%
O=S(=O)(c1ccccc1)N1CCc2ccccc21 | 0.75% (active)
O=C(/C=C/c1c(Cl)cccc1Cl)NCc1ccccc1 | 24.9% (active)
CC1CC(C)CN(CCCNC(=O)Cn2ncc3c([nH]c4ccccc43)c2=O)C1 (configuration not stated) | 0.29%
COc1ccc(NC(=O)Cn2ncn3c(cc4ccccc43)c2=O)c(OC)c1OC | 0.03%
O=C(NCC1CCCO1)c1ccccc1-c1nc(-c2ccccc2Cl)no1 (configuration not stated) | -0.05%
CCOC(=O)N1CCN(C(=O)C2CCN(S(C)(=O)=O)CC2)CC1 | -0.13%
O=C(NN1C(=O)C2C3C=CC(O3)C2C1=O)c1ccncc1 (configuration not stated) | 0.07%
C=CCC[C@@H](Cc1ccc(F)cc1)C(=O)OC[C@H](Cc1c[nH]c2ccccc12)NC(=O)[C@@H](CC=C)CC(=O)N(CCO)Cc1ccccc1 | 149% (active)
COCCOC1CCN(C(=O)c2ccc(OC)c(OC3CCN(C(C)C)CC3)c2)CC1 | -0.1%
CCN(C(=O)CSc1nnc(-c2ccc(OC(F)F)cc2)n1N)C1CCS(=O)(=O)C1 (configuration not stated) | 0.02%
CC[C@]1(C(=O)OC)[C@H]2C(=O)N(Cc3ccccc3)C(=O)[C@H]2[C@H]2CN=C(SCc3ccc(Cl)cc3)N21 | 0.03%
O=C(Cc1ccccc1)NCC1OCCc2ccccc21 (configuration not stated) | 0.87% (active)
O=C(O)c1cc(Cl)c(Cl)cc1C(=O)Nc1cccc2ncccc12 | -0.06%
C/C(N)=C(/C#N)C(=O)COC(=O)c1cc(-c2ccccc2)nc2ccc(Br)cc12 | 0.06%
CC(/C=C/c1ccco1)=N/NC(=O)C1COc2ccccc2O1 (configuration not stated) | 0.12%
CC(C)c1nnc(NC(=O)C2CCCN2S(=O)(=O)c2ccc(Cl)cc2)s1 (configuration not stated) | -0.16%

SMILES | inhibition
CN(C)c1ccc(/C=N/NC(=O)c2ccc(Cn3cc(Br)cn3)o2)cc1 | -0.5%
Cc1ccc(NC(=O)COC(=O)C2C3CC4OC(=O)C2C4C3)cc1Cl (configuration not stated) | 0.04%
Cc1cccc(NC(=O)COc2ccc(Br)cc2C)n1 | -0.04%
CCOC(=O)C1CCN(C(=O)CN2C(=O)NC(C)(c3ccc4cc(OC)ccc4c3)C2=O)CC1 (configuration not stated) | -0.03%
O=C(c1ccc(Cl)nc1)N1CCN(S(=O)(=O)c2ccc3c(c2)OCCO3)CC1 | -0.06%
CC(C)N1CCC(N2CCN(Cc3cccnc3)CC2CCO)CC1 (configuration not stated) | 0.28%
O=C(Cc1ccccc1Cl)N1CCN(c2ccccn2)CC1 | -0.02%
CSCCC(NC(=O)COc1ccccc1)C(=O)OCCOc1ccc(Br)cc1 (configuration not stated) | 0.49% (active)
COc1cc(C(=O)NCc2ccc(-n3cccc3)cc2)cc(OC)c1OC | 0.13%
Cn1nnnc1SCC(=O)Nc1ccccc1C(=O)NC1CC1 | 0%
O=C(CNC(=O)c1ccc(-c2ccccc2)cc1)OCc1ccc(Cl)cc1 | 17.2% (active)
Cc1nn(C)cc1C(=O)Nc1ccccc1Br | 6.48% (active)
CN1CCN(S(=O)(=O)c2ccc(NC(=O)C3CCCO3)cc2)CC1 (configuration not stated) | -0.16%
CC1CCN(C(=O)CCNC(=O)c2ccccc2)CC1 | -0.28%
O=c1[nH]c2ccccc2n2c(-c3ccccc3)nnc12 | 0.01%
Cc1ccc(-c2csc(NC3OC(=O)c4ccccc43)n2)cc1 (configuration not stated) | 0.03%
O=C(CN1C(=O)C2C3CCC(C3)C2C1=O)Oc1ccc2ccccc2c1 (configuration not stated) | 5.45% (active)
COC(=O)/C(=C1\Oc2ccc(C(C)(C)C)cc2S1)C(F)(F)F | -0.15%
Cc1ccc(CS(=O)(=O)CCC(=O)NCc2ccc(F)cc2)cc1 | 0.01%
CCc1ccc(OCC(=O)OCC(=O)c2c(N)n(C)c(=O)n(C)c2=O)cc1 | -0.05%
CCOc1ccc(C2/C(=C(/O)c3ccc4c(c3)CC(C)O4)C(=O)C(=O)N2CCCn2ccnc2)cc1 (configuration not stated) | 4.24% (active)
Brc1cnc2ccccc2c1N1CCCCC1 | 0.04%

SMILES | inhibition
NNC(=O)CSc1nnc(-c2ccccc2)n1-c1ccccc1 | 0.17%
CN(CCNC(=O)c1cc2c(-c3ccccc3F)nn(C)c2s1)C1CCCCC1 | 0%
CSCC(NS(=O)(=O)c1ccc(C)cc1)C(=O)O (configuration not stated) | -0.01%
Cc1oc2cc3oc(=O)ccc3cc2c1C | 2.16% (active)
CCOC(=O)c1c(N=CN(C)C)c(C#N)c2n1CCCC2 | -0.18%
Cc1ccc(C(=O)Nc2nc3ccc(Cl)cc3s2)o1 | -0.17%
O=C(NCCCCc1ccccc1)C1CC(c2ccc([N+](=O)[O-])cc2)=NO1 (configuration not stated) | 0.02%
CN=C(c1ccccc1)c1c(C)cccc1C | 23.6% (active)
CCCCN1C(=O)CCC(C(=O)O)C1c1ccc(OC)cc1 (configuration not stated) | 0.12%
COc1ccc2cc(C3=CC(=O)C[C@H](c4ccc5c(c4)OCO5)C3)ccc2c1 | -0.01%
O=C1CC(NNc2ccccc2)C(=O)N1c1cccc(Cl)c1 (configuration not stated) | 0.07%
Cc1ccc(C(=O)Nc2ccc(NC(=O)c3cccs3)cc2)c(C)c1 | 0.18%
Cc1ccccc1Nc1nc(-c2cccnc2)cs1 | 0.3%
COc1ccc(Cc2nnc(SCC(=O)Nc3ccc(C)c(C)c3)o2)cc1OC | -0.04%
O=C(Nc1nccs1)c1cc(S(=O)(=O)N2CCOCC2)c(Cl)cc1Cl | -0.05%
O=C(COc1ccc(/C=N/NC(=O)c2ccc(O)cc2)cc1)Nc1ccc([N+](=O)[O-])cc1 | -0.1%
Cc1cccc(C)c1NC(=O)C(Cl)C(=O)c1ccccc1 (configuration not stated) | 0.07%
CC(C)n1c(COc2ccccc2)nc2ccccc21 | 0.39%
COc1ccccc1-c1sc2ccccc2c1-c1ccc(Br)nc1 | -0.34%
CC(/C=C/c1ccccc1)=N\NC(=O)C1CC1(C)c1ccccc1 (configuration not stated) | 2.26% (active)
CCn1c(=O)c(=O)n(CC)c2cc(S(=O)(=O)N3CCc4ccccc43)ccc21 | -0.1%
